Rab9 promoter act: activators of Rab9 promoter | Potency, µM (titrated, usually from 9.22 µM), without a hit: at the highest dose activation, negative = inhibition, hits mostly activators | Huh7 Rab9 promoter-luciferase reporter, luminescence, 24 h | 320,000 tested, 2.8% active; also: % of control where 0% means no effect; nearly all actives have a fitted effect of over 60% in size
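Steps: seed 1500 Huh7 Rab9-luc cells per well, rest 2 h at 37 °C; add compound in DMSO; incubate 24 h; add luciferase reagent, 10 min ambient; read luminescence.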
ELG1 DNA repair: blocks ELG1-dependent DNA repair in HEK293T cells | HEK293T ELG1-luciferase reporter, luminescence, 16 h; DNA damage induced by 5-fluorouridine | 330,000 tested, 2.3% active | Potency, µM (top dose mostly 46.1 µM), for inactives: at the highest dose activity change, negative = inhibition, actives largely listed as inhibitors; also: % is scaled to controls: 0 for no effect and ±100 for the full control effect; nearly all actives have a fitted effect of over 55% in size
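5-Fluorouridine DNA damage + compound/DMSO, 2,000 cells/well, 16 h, 37 °C/5% CO2. ONE-Glo, 30 min RT, luminescence. Readout = decrease in reporter signal.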
ELG1 genotox: genotoxicity induction in ELG1-luciferase HEK293T cells; HEK293T ELG1-luciferase reporter, luminescence, 16 h; Potency, µM (titrated, usually from 46 µM), without a hit: at the top dose activity change, positive = activation, usual class: activators; 330,000 tested, 1.3% active; also: % of control where 0% means no effect; nearly all actives have a fitted effect of over 60% in size
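Reporter readout depends on ELG1 protein level, which increases with genetic stress. After 16 hr compound exposure at 37 °C, luciferase activity was quantified using ONE-Glo.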
NPC1 prom act: NPC1 promoter activation; 320,000 tested, 2.4% active; Potency, µM (highest dose often 9.22 µM), for the others: at the highest dose activation, most hits filed as activators; AID 485313; Huh7 NPC1 promoter luciferase reporter, 24 h; also: % of control where 0% means no effect; nearly all actives have a fitted effect of over 60% in size
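In 1536-well qHTS, Huh7 cells harboring an NPC1 promoter–luciferase construct received compound for 24 h; activation was quantified by luminescence following luciferase reagent addition.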
SMN2 splice up: increases expression of the SMN2 splice variant; HEK293 SMN2-luciferase splicing reporter, luminescence, 30-36 h; Potency, µM (series often up to 46.1 µM), for inactives: top-dose activity change, positive = activation, actives largely listed as activators; 210,000 tested, 2.8% active; AID 1458; also: % of control where 0% means no effect; nearly all actives have a fitted effect of over 55% in size
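qHTS luciferase splicing reporter: luminescence rises when SMN2 exon 7 is included in transfected HEK293 cells. Compound exposure lasted 30-36 h at 37C, with 4.5 mM final sodium butyrate as control, followed by a ONE-Glo read.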
FLuc counter: inhibits or activates purified firefly luciferase, miR-21 counter-screen | purified FLuc, Km substrates, luminescence inhibition | Potency, µM (highest dose often 57.5 µM), for inactives: at the highest dose activity change, negative = inhibition, most hits filed as inhibitors | AID 588342 | P08659 | 360,000 tested, 6.9% active;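 also: plate controls were vehicle for no effect and reference inhibitor for full effect; nearly all actives have a fitted effect of over 55% in size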
Target sequence (P08659 whole entry, looked up): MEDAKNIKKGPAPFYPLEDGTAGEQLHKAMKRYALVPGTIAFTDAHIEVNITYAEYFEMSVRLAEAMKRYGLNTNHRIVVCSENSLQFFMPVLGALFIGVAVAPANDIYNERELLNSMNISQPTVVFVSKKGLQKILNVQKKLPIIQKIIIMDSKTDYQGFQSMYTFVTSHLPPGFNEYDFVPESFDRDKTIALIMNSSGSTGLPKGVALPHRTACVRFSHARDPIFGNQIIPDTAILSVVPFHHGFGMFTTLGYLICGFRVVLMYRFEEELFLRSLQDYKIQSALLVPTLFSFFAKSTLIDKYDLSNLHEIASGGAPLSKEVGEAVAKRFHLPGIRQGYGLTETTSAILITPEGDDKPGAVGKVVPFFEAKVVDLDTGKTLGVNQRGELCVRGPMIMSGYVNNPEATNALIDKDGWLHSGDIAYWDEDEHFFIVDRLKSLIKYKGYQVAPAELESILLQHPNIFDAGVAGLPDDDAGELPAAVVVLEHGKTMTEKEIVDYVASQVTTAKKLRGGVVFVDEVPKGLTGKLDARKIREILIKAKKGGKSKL
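Purified P. pyralis luciferase (10nM final) with 10uM D-luciferin and 10uM ATP (Km levels) in 50mM Tris acetate pH 7.5, 10mM Mg acetate, 0.01% Tween-20, 0.05% BSA; qHTS 6-point titration, ~60 µM downward; luminescence read.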
Numbers without * were called inactive; ? = inconclusive; · = no result shown; [ ] = remark or other dose. Only some compounds are listed: those with a hit (about 9.2% of all), similar ones and a draw of the others. Calls follow the shape of the dose curve; as a rule, active = well fitted curve in the direction sought with a large enough effect; inconclusive = small, poorly fitted or top-dose-only effect, or another doubt; inactive = no such curve, though single readings can be large; an effect the other way counts as inactive or inconclusive. Potency is read from the fitted curve at half-maximal effect.

SMILES	Rab9 promoter act	ELG1 DNA repair	ELG1 genotox	NPC1 prom act	SMN2 splice up	FLuc counter
O=C(Nc1ccc2c(c1)OCO2)Nc1ccc(Br)cn1	1.58µM*	?	7.31µM*	3.98µM*	12.6µM*	6.01µM*
OCCN1CCN(CC(O)COc2ccc(-c3ccccc3)cc2)CC1 (stereo not drawn)	25.8%	?	?	15.0%	-7.7%	?
CCN(CC)CCSc1c(C(C)C)cnc2c1c(=O)n(C)c(=O)n2C	·	·	·	·	·	2.7%
Cn1c(-c2ccc3nc(N)sc3c2)nc2cc(N)ccc21	22.9%	?	?	?	7.3%	21.3µM*
CCOCCCNC(=O)c1cc(Sc2ccc(F)cc2)nc2ccccc12	0.2%	18.4µM*	-9.8%	0.2%	-11.5%[1.84 µM]	-0.7%
O=C(CN1C(=O)c2ccccc2C1=O)c1ccc(F)cc1	18.0%	?	4.8%	12.8%	·	?
O=C(NCCO)c1ccc2c3n(nc2c1)-c1ccc(Cl)cc1CO3	3.55µM*	?	?	2µM*	·	6.01µM*
Cc1ccc(N=Nc2c(O)ccc3n[nH]nc23)cc1	?	?	?	1.58µM*	·	10.7µM*
CC(C)Oc1ccc(CSc2ncn[nH]2)cc1	?	?	9.3%	26.0%	·	15.1µM*
O=C(Nc1ccc(NC(=O)c2ccc(Br)cc2)c(Cl)c1)c1ccc(Br)cc1	·	·	·	·	9.4%	1.6%
NC(=O)c1ccc(NC(=O)c2ccc(CN3CCOCC3)cc2)cc1	-0.8%	?	17.5%	15.4%	22.4%	-17.7%
CN(C)c1ccc(/C=C2\CCCc3c2nc2ccccc2c3C(=O)O)cc1	0.891µM*	?	11.6µM*	2.51µM*	·	4.26µM*
Cc1sc2nc(CN3CCN(c4ccc(O)cc4)CC3)[nH]c(=O)c2c1C	-3.8%	20.6µM*	-7.4%	?	·	-10.7%
O=C(NC1CCCCC1)c1ccc2c(c1)N(Cc1cccc(F)c1)C(=O)c1ccccc1S2	·	·	·	·	·	-5.6%
CC(C)c1ccc(C(=O)Nc2nnc(S(=O)(=O)N3CCOCC3)s2)cc1	0.3%	-8.6%	-1.6%	-4.5%	·	16.9µM*
CN(C)S(=O)(=O)c1cccc(C(=O)Nc2ccccc2)c1	17.7%	2.7%	0.3%	19.6%	6.6%	?
Cc1ccc(/C=C/c2ccc3cccc(O)c3n2)s1	3.16µM*	?	20.6µM*	3.98µM*	·	2.69µM*
CCCC(=O)Nc1nc2ccc3nc(C)sc3c2s1	?	13.8%	?	19.1%	?	?
COc1ccc(/C=C/C(=O)Nc2nc(C)c(C(=O)N(C)C)s2)cc1	-0.6%	-7.2%	2.1%	1.8%	5.7%	19µM*
O=C(NC(=S)NC1CCS(=O)(=O)C1)c1ccccc1 (stereo not drawn)	2.1%	-3.6%	8.3%	-5.6%	·	4.5%
CCOC(=O)c1[nH]c2ccc(F)cc2c1NC(=O)C(C)N1CCc2cc(OC)c(OC)cc2C1 (stereo not drawn)	-1.3%	4.11µM*	-25.4%	-4.2%	13.6%	0.3%
CN(C)C(=O)N1CCC(C(=O)N2CCCC(C(=O)c3ccc(C(C)(C)C)cc3)C2)CC1 (stereo not drawn)	2.0%	14.6µM*	-7.3%	-0.3%	·	-17.8%
Cc1ccccc1Oc1nc(-c2ccccn2)nc2ccccc12	-1.5%	?	-7.1%	-1.8%	·	-12.6%
COc1ccccc1N(CC(=O)NC1CCCC1)S(=O)(=O)c1cccc(C(F)(F)F)c1	-0.7%	6.2%	-0.7%	-4.2%	·	1.9%
CCc1nnc(NC(=O)CSCc2cc(=O)c3ccc(C)cc3[nH]2)s1	·	·	·	·	·	-8.4%
O=C(Nc1ccc2c(c1)OCO2)c1ccc(CN2CCOCC2)cc1	29.1%	?	18.4µM*	?	-4.9%	15.1µM*
O=C(NCc1ccccc1)Nc1cccn(Cc2ccccc2Cl)c1=O	-17.7%	?	6.7%	-13.7%	-39.4%	8.49µM*
CCn1cc(C(=O)NCc2ccc(C)cc2)c(=O)c2cc(S(=O)(=O)N(C)C3CCCCC3)ccc21	·	·	·	·	-23.6%	0.0%

Screening results: PubChem BioAssay, National Center for Advancing Translational Sciences (NCATS)
